Out of some 98,000 compounds screened, about 4,900 (5%) were called active. What follows is part of a selection rich in actives, with near analogues and random picks from the rest. Values without a mark were called inactive. Rule as the data show it: active = inhibition above about 30%; inactive = the rest.
Test: growth inhibition of yeast control strain, primary screen, counter-screen for post-Golgi transport modulator project (AID 738)
Conditions: efflux-deficient yeast background strain, growth absorbance A615, 16 h; at 10 µM; hits give high values

Row | Structure (SMILES) | inhibition
1 | Cc1cc(C)c2cc(CN(Cc3nnnn3Cc3ccc(F)cc3)C3CCCC3)c(=O)[nH]c2c1 | 41.1% (active)
2 | CC(C)OCCCNC(=O)C1CC(=O)N(C2CCCCCCC2)C1 (centres undefined) | 0.87%
3 | COc1ccc(C2CC(c3ccccc3)Nc3ncnn32)cc1 (centres undefined) | 6.21%
4 | CC(=O)NS(=O)(=O)c1ccc(NC(=S)NC(=O)C(C)(C)C)cc1 | -5.72%
5 | Cc1c(NC(=O)c2cc(-c3ccc(Cl)s3)nc3ccccc23)c(=O)n(-c2ccccc2)n1C | 44.6% (active)
6 | CCOc1ccc(OCC)c(-c2c(=O)n(OCc3ccc(Cl)cc3)c3ccccc3[n+]2[O-])c1 | 11.6%
7 | COc1cnc(SCc2ccc(Cl)c(Cl)c2)nc1Cl | 16.9%
8 | CC1=C(C)CC(C(=O)NNC(=O)c2ccccc2O)C(C(=O)O)C1 (centres undefined) | -0.3%
9 | Cc1ccc(-c2n[nH]c(=S)n2/N=C/c2cc3c(cc2[N+](=O)[O-])OCO3)cc1 | -11.7%
10 | COc1ccc(Cl)cc1C(=O)NCC#N | 18.5%
11 | Cc1ccc(N2C(=O)C(Cc3ccccc3)NC2=S)cc1 (centres undefined) | 5.73%
12 | CCCn1c(SCC(N)=O)nnc1C(C)C | 5.31%
13 | N#Cc1c(C(F)(F)F)cc(-c2ccccc2)nc1SCC(=O)N1CCOCC1 | -3.4%
14 | C/C(=N\NC(=O)c1ccccc1C)c1ccc(N2CCOCC2)cc1 | -0.44%
15 | NC(=O)C1CCN(C(=O)c2ccc(C(F)(F)F)cc2)CC1 | 36.9% (active)
16 | Cc1ccc(Cn2c(C)nc3c(c2=O)c2nc4ccccc4nc2n3Cc2ccco2)cc1 | 20.3%
17 | CCOC(=O)C(=O)Nc1nc(-c2ccccc2)c(CC)s1 | -2.8%
18 | O=c1cc(C(F)(F)F)[nH]c(=O)n1C1CCCCC1 | 23.5%
19 | CCOc1cccc(C(=O)Nc2cccnc2)c1 | -3.62%
20 | COc1ccc(CCN(C(=O)COc2ccccc2)c2nc(-c3ccccc3)cs2)cc1OC | 4.48%

Row | Structure (SMILES) | inhibition
21 | O=C(NC1CCCCC1)N1CCc2[nH]c3ccccc3c2C1 | -9.69%
22 | O=C(Nc1ccccc1)OCc1cn(-c2ccc(Cl)cc2)nn1 | 17.4%
23 | CC(=O)Nc1cccc(/C(C)=N/NC(=O)c2ccccc2Cl)c1 | 5.79%
24 | CC(C)C(c1nnnn1C1CCCC1)N1CCN(c2ccccc2F)CC1 (centres undefined) | 42.7% (active)
25 | CCc1ccc(C(=O)CSc2nnc(C)c(=O)[nH]2)cc1 | 22%
26 | c1ccc(C2CCC(N3CCC(N4CCCCC4)CC3)CC2)cc1 (centres undefined) | 1.52%
27 | CC(=O)c1cccc(NC(=O)Nc2ccc(C)cc2)c1 | 0.29%
28 | Cc1cc(C)c2c(-n3cccc3)c(C(=O)NNS(=O)(=O)c3ccc(F)cc3)sc2n1 | 4.13%
29 | Cc1cc(C(F)F)n2nc(C(=O)Nc3ccc(S(=O)(=O)NC45CC6CC(CC(C6)C4)C5)cc3)nc2n1 | 2.49%
30 | CCOC(=O)CNC(=O)CSc1nnnn1-c1cc(C)ccc1C | 3.59%
31 | COc1ccc(-c2cc(C(F)(F)F)nc(S(C)(=O)=O)n2)cc1OC | 87.3% (active)
32 | CCOc1ccc(-c2cn(S(=O)(=O)c3cccc4nsnc34)nc2N)cc1 | 53.9% (active)
33 | O=C(Nc1ccccc1N1CCN(c2ccccc2)CC1)c1cccc(F)c1 | 15.4%
34 | COCC(=O)Nc1ccc(Br)cc1 | 36.8% (active)
35 | COc1ccc2c(c1)CCc1c(C(=O)Nc3c(C)n(C)n(-c4ccccc4)c3=O)noc1-2 | 21%
36 | CCCn1nnnc1NC(=O)COc1ccc(Cl)cc1C | 4.96%
37 | CSCc1cc(N(C)C)nc(SCc2ccc(Cl)cc2Cl)n1 | 15%
38 | Cc1ccc2c(c1)N(CC(=O)N1CCCc3ccccc31)C(=O)C(C)O2 (centres undefined) | 5.45%
39 | O=C(NCCCN1CCOCC1)c1cc2c(s1)CCC2 | -14.4%
40 | Cc1ccc(NC(=O)N2CCC(c3nc4c(nnn4Cc4c(F)cccc4Cl)c(=O)[nH]3)CC2)cc1 | 8.76%

Row | Structure (SMILES) | inhibition
41 | Cc1cccc(NC(=O)c2ccc3ccccc3n2)n1 | 12.6%
42 | O=C(O)c1ccccc1NC(=S)NC(NC(=O)c1ccccc1[N+](=O)[O-])C(Cl)(Cl)Cl (centres undefined) | 21.6%
43 | OC(COc1ccc2c(c1)CCC2)CN1CCN(c2cccc(Cl)c2)CC1 (centres undefined) | 82.4% (active)
44 | CCCCC(=O)Nc1nc(C)c(-c2csc(Nc3ccc(Cl)cc3)n2)s1 | 1.53%
45 | CCOC(=O)C1=C(C)Nc2sc(C(=O)c3ccc(Br)cc3)c(N)c2C1c1ccc(C(=O)OC)cc1 (centres undefined) | 9.7%
46 | O=C(CSCc1ccc(Br)cc1)Nc1ccc(S(=O)(=O)N2CCCCCC2)cc1 | 6.87%
47 | Cc1ccc2c(c1)N(C(=O)CCC(=O)N1CCc3ccccc3C1)CCO2 | 36.4% (active)
48 | COc1ccc(C(c2nnnn2Cc2cccs2)N2CCN(c3ccccc3)CC2)cc1OC (centres undefined) | 11.7%
49 | CCCN(CCC)C(=O)C1c2ccccc2Oc2ccccc21 | 31.5% (active)
50 | COc1cc(OC)c(-n2c(C)cc(C=O)c2C)cc1Cl | 20.4%
51 | O=c1c2ccccc2nnn1CSc1nnnn1-c1ccccc1 | 19.6%
52 | Cc1cccc(OCc2nnc(SCc3nc4cc(C(F)(F)F)ccc4c(=O)[nH]3)o2)c1 | 2.6%
53 | CC1Cc2nc(SCC(=O)Nc3ccccc3F)n(C)c(=O)c2S1 (centres undefined) | 25.6%
54 | Cc1cc(-c2ccc(/C=N/n3cnnc3)o2)c([N+](=O)[O-])cc1C | 39.1% (active)
55 | CCOC(=O)C1Cn2c(nc3c(c2=O)C(C)(CC)Cc2ccccc2-3)S1 (centres undefined) | 39.9% (active)
56 | CC(CNc1ccc([N+](=O)[O-])cc1)NC(=O)c1ccccc1Br (centres undefined) | 1.54%
57 | CC(C)=CC(=O)Nc1nnc(-c2ccc(F)cc2)s1 | -0.29%
58 | Cc1cc(C)c2nc(NC(=O)c3ccc4c(c3)OCO4)sc2c1 | 21.3%
59 | CC(=O)Nc1cc2ccc(OC(C)=O)cc2oc1=O | -1.59%
